Where “and” joins values, the source holds several entries; their conditions need not be identical. Equal entries are not always repeated. Records with an inconclusive call do not appear. Entries that show only a call come without a potency. Where a structure was tested more than once in an assay, its records may differ in their call. Calls of active or inactive are those of the source. Calls follow the shape of the dose curve; as a rule, active = well fitted curve in the direction sought with a large enough effect in the repeat runs; inconclusive = weak or mixed curves; inactive = no such curve, though single readings can be large; an effect the other way counts as inactive or inconclusive.
assay: A CellTox Green Cytotoxicity Assay to monitor cytotoxicity in HepG2 cells - 16 hour (AID 1224876); settings: CellTox Green fluorescence; series mostly up to 76.8 µM; also: nearly all actives have a fitted effect of over 45% in size
How it was run: (§1)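 First, HepG2 cells (600/well) mixed with reagent were plated; second, after 5 h at 37 C they received compounds via pintool; third, fluorescence was measured at 0 h through 40 h at 8 h intervals.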
Potency is read from the fitted curve at half-maximal effect.

SMILES | Potency
C=CCOC(Cn1ccnc1)c1ccc(Cl)cc1Cl (centres undefined) | inactive
C1CCC(NC2CCCCC2)CC1 | inactive
O=C(O)COc1ccc(Cl)cc1Cl | inactive
CC(=O)[O][Hg][c]1ccccc1 | 1.72 µM (active) and 2.45 µM (active) and 1.51 µM (active)
C[N+](C)(C)Cc1ccccc1 | inactive
CCC[N+]1(C)CCCC1 | inactive
Oc1cccc2cccnc12 | inactive and 6.16 µM (active)
CCCC[N+]1(C)CCCC1 | inactive
Cc1cc(-c2ccc(N)c(C)c2)ccc1N | inactive
OCCOc1ccccc1 | inactive
Nc1ccc(Cl)cc1 | inactive
COc1ccc(N)cc1 | inactive and 195 nM (active)
CCCC[n+]1ccccc1 | inactive
CCCC[n+]1ccc(C)cc1 | inactive and 54.7 µM (active)
O=C(O)C(Cl)(Cl)Cl | inactive
CCCC[n+]1cccc(C)c1 | inactive

SMILES | Potency
CCC[N+]1(C)CCCCC1 | inactive
Nc1ccccc1 | inactive
Nc1ccc(-c2ccc(N)cc2)cc1 | inactive
Cc1cc(Cl)ccc1N | inactive and 38.9 µM (active)
CCCC[n+]1ccccc1C | inactive
CCCCCCCCCCn1cc[n+](C)c1 | inactive
COCC(=O)N(c1c(C)cccc1C)C(C)C(=O)OC (centres undefined) | inactive
Oc1ccccc1-c1ccccc1 | inactive
CCCCn1cc[n+](C)c1 | inactive
CC(=O)O | inactive
CCCCCCCCCCCCCC[P+](CCCCCC)(CCCCCC)CCCCCC | 12.4 µM (active) and 22.1 µM (active) and inactive
O=c1nc(O)n(Cl)c(=O)n1Cl | inactive
CCCCCCCCCCCCOS(=O)(=O)O | 49 µM (active) and inactive
CCCCCCn1cc[n+](C)c1 | inactive
COP(=O)(OC)C(O)C(Cl)(Cl)Cl (centres undefined) | inactive
CCCCCCCCn1cc[n+](C)c1 | inactive

assay: qHTS RealTime-Glo MT Cell Viability Assay in HepG2 cells - 32 hour (AID 1224877); settings: RealTime-Glo luminescence; series mostly up to 76.8 µM; also: nearly all actives have a fitted effect of over 55% in size
How it was run: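 Viability was tracked continuously by NanoLuc luminescence from prosubstrate reduced by living HepG2 cells, at successive time points over 40 h of compound exposure. Cells with reagent were preincubated 5 h at 37 °C before compound addition.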

SMILES | Potency
C=CCOC(Cn1ccnc1)c1ccc(Cl)cc1Cl (centres undefined) | inactive
C1CCC(NC2CCCCC2)CC1 | inactive
O=C(O)COc1ccc(Cl)cc1Cl | inactive
CC(=O)[O][Hg][c]1ccccc1 | 1.72 µM (active) and 1.95 µM (active) and 1.07 µM (active)
C[N+](C)(C)Cc1ccccc1 | inactive
CCC[N+]1(C)CCCC1 | inactive and 49.3 µM (active)
Oc1cccc2cccnc12 | inactive and 3.09 µM (active)
CCCC[N+]1(C)CCCC1 | inactive
Cc1cc(-c2ccc(N)c(C)c2)ccc1N | inactive
OCCOc1ccccc1 | inactive
Nc1ccc(Cl)cc1 | inactive
COc1ccc(N)cc1 | inactive
CCCC[n+]1ccccc1 | inactive
CCCC[n+]1ccc(C)cc1 | inactive
O=C(O)C(Cl)(Cl)Cl | inactive
CCCC[n+]1cccc(C)c1 | inactive and 55.7 µM (active)

SMILES | Potency
CCC[N+]1(C)CCCCC1 | inactive and 34.8 µM (active)
Nc1ccccc1 | inactive
Nc1ccc(-c2ccc(N)cc2)cc1 | inactive
Cc1cc(Cl)ccc1N | inactive
CCCC[n+]1ccccc1C | inactive
CCCCCCCCCCn1cc[n+](C)c1 | inactive
COCC(=O)N(c1c(C)cccc1C)C(C)C(=O)OC (centres undefined) | inactive
Oc1ccccc1-c1ccccc1 | inactive
CCCCn1cc[n+](C)c1 | inactive and 44.3 µM (active)
CC(=O)O | inactive
CCCCCCCCCCCCCC[P+](CCCCCC)(CCCCCC)CCCCCC | 11 µM (active) and 19.7 µM (active) and inactive
O=c1nc(O)n(Cl)c(=O)n1Cl | inactive
CCCCCCCCCCCCOS(=O)(=O)O | inactive
CCCCCCn1cc[n+](C)c1 | inactive and 50 µM (active)
COP(=O)(OC)C(O)C(Cl)(Cl)Cl (centres undefined) | inactive
CCCCCCCCn1cc[n+](C)c1 | inactive

assay: A CellTox Green Cytotoxicity Assay to monitor cytotoxicity in HepG2 cells - 24 hour (AID 1224878); settings: CellTox Green fluorescence; series mostly up to 76.8 µM; also: nearly all actives have a fitted effect of over 45% in size
How it was run: as §1

SMILES | Potency
C=CCOC(Cn1ccnc1)c1ccc(Cl)cc1Cl (centres undefined) | 49.1 µM (active)
C1CCC(NC2CCCCC2)CC1 | inactive
O=C(O)COc1ccc(Cl)cc1Cl | inactive
CC(=O)[O][Hg][c]1ccccc1 | 1.93 µM (active) and 2.45 µM (active) and 1.34 µM (active)
C[N+](C)(C)Cc1ccccc1 | inactive
CCC[N+]1(C)CCCC1 | inactive
CCCC[N+]1(C)CCCC1 | inactive
Cc1cc(-c2ccc(N)c(C)c2)ccc1N | inactive and 43.6 µM (active)
OCCOc1ccccc1 | inactive
Nc1ccc(Cl)cc1 | inactive
COc1ccc(N)cc1 | inactive and 219 nM (active)
CCCC[n+]1ccccc1 | inactive
CCCC[n+]1ccc(C)cc1 | inactive and 48.7 µM (active)
O=C(O)C(Cl)(Cl)Cl | inactive
CCCC[n+]1cccc(C)c1 | inactive
CCC[N+]1(C)CCCCC1 | inactive
Nc1ccccc1 | inactive
Nc1ccc(-c2ccc(N)cc2)cc1 | inactive
Cc1cc(Cl)ccc1N | inactive and 38.9 µM (active)
CCCC[n+]1ccccc1C | inactive
CCCCCCCCCCn1cc[n+](C)c1 | 44.1 µM (active) and inactive
COCC(=O)N(c1c(C)cccc1C)C(C)C(=O)OC (centres undefined) | inactive
CCCCn1cc[n+](C)c1 | inactive
CC(=O)O | inactive
CCCCCCCCCCCCCC[P+](CCCCCC)(CCCCCC)CCCCCC | 11 µM (active) and 17.5 µM (active) and inactive
O=c1nc(O)n(Cl)c(=O)n1Cl | inactive
CCCCCCCCCCCCOS(=O)(=O)O | 49 µM (active) and inactive
CCCCCCn1cc[n+](C)c1 | inactive
COP(=O)(OC)C(O)C(Cl)(Cl)Cl (centres undefined) | inactive
CCCCCCCCn1cc[n+](C)c1 | inactive
